# According to publication PMC7862700, “An all-to-all approach to the identification of sequence-specific readers for epigenetic DNA modifications on cytosine”:
# Assays:
# Assay in all cases: DAPPL (digital affinity profiling via proximity ligation, sequencing); 10 mM Tris-HCl pH 7.5, 50 mM NaCl, 1 mM DTT, 4% glycerol, room temperature, 30 min; GST-TFs on glutathione beads, 16-mer random dsDNA library, 0.1% formaldehyde crosslink after washing; high values mean tight binding
# FLI1 = target: T1, FLI1 (Homo sapiens, UniProt Q01543 1-452); conditions: protein: recombinant; tags: N-terminal GST; dsDNA, one strand shown
# T1 sequence: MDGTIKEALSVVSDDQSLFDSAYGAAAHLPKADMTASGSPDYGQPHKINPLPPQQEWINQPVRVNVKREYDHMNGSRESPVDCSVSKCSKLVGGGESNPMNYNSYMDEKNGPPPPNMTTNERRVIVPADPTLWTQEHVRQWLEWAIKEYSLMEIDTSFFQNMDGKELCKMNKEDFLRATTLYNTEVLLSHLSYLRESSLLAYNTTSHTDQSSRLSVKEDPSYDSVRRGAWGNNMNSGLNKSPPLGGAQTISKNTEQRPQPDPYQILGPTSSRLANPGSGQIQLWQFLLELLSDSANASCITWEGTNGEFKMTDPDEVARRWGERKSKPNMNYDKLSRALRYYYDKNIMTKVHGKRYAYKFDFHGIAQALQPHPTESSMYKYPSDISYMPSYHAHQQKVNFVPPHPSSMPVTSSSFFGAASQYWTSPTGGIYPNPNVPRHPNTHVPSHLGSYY
# Outline: (§1)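 Yeast served to express human transcription factors as GST fusions, which were then captured on glutathione beads and labelled with DNA barcodes. Pooled with a tag-only sample, they were incubated with 200 nmole of a 16-mer random double-stranded DNA library for 30 min at room temperature in Tris/NaCl/DTT/glycerol buffer, washed, crosslinked with 0.1% formaldehyde, ligated by proximity, amplified by PCR and sequenced. Dividing each hexamer's read frequency for a factor by its frequency for the tag-only sample gives the binding signal.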
# ELK1 = target: T2, ELK1 (Homo sapiens, UniProt P19419 1-428); conditions: protein: recombinant; tags: N-terminal GST; dsDNA, one strand shown
# T2 sequence: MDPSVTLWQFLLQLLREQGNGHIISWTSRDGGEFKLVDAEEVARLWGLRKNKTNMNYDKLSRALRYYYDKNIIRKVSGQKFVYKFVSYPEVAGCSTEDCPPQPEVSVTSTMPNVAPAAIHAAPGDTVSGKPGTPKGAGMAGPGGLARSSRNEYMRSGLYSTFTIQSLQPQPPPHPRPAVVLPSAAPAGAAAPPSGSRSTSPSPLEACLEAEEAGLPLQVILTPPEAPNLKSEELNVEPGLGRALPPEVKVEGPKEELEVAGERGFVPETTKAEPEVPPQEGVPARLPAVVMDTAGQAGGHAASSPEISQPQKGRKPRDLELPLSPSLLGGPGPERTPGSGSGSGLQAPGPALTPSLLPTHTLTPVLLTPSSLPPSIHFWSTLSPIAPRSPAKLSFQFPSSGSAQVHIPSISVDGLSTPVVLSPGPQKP
# Outline: as §1
# GABPA = target: T3, GABPA (Homo sapiens, UniProt Q06546 1-454); conditions: protein: recombinant; tags: N-terminal GST; dsDNA, one strand shown
# T3 sequence: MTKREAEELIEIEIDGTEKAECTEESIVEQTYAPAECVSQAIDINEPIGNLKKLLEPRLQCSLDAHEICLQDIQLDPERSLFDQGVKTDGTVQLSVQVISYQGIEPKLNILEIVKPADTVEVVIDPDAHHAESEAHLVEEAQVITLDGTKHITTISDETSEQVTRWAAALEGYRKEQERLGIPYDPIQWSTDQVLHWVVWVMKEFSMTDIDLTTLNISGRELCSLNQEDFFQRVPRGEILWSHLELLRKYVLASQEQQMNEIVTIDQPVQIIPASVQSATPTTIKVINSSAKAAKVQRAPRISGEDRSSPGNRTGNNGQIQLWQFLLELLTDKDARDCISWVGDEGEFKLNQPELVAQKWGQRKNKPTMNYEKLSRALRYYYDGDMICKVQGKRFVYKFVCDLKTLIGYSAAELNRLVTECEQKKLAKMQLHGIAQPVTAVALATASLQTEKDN
# Outline: as §1
# ERG = target: T4, ERG (Homo sapiens, UniProt P11308 1-479); conditions: protein: recombinant; tags: N-terminal GST; dsDNA, one strand shown
# T4 sequence: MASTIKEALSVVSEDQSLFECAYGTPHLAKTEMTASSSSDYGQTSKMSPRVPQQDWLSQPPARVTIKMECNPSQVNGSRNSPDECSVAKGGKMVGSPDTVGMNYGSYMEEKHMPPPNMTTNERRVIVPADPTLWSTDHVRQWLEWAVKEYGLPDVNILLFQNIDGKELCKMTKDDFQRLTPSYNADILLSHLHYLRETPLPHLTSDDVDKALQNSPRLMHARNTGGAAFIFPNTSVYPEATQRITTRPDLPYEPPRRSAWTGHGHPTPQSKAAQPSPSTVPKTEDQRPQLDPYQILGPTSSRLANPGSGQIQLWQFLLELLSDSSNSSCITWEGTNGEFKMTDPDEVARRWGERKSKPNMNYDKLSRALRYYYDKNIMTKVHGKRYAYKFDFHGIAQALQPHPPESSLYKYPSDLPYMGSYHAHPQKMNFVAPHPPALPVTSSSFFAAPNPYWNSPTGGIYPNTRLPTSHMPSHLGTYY
# Outline: as §1
# ELF1 = ELF1 (Homo sapiens, UniProt P32519 1-619); conditions: protein: recombinant; tags: N-terminal GST; dsDNA, one strand shown
# Outline: as §1
# EHF = target: T5, EHF (Homo sapiens, UniProt Q9NZC4 1-300); conditions: protein: recombinant; tags: N-terminal GST; dsDNA, one strand shown
# T5 sequence: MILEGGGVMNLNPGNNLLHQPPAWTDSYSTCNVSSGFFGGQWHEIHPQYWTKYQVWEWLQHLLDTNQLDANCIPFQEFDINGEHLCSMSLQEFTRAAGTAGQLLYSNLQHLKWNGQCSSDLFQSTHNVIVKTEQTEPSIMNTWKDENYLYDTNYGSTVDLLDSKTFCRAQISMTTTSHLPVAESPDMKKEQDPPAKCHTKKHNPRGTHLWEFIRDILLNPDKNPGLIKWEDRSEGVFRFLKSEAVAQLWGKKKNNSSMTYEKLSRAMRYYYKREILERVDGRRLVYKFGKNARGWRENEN
# Outline: as §1
# SPI1 = SPI1 (Homo sapiens, UniProt P17947 1-270); conditions: protein: recombinant; tags: N-terminal GST; dsDNA, one strand shown
# Outline: as §1
# SPIB = SPIB (Homo sapiens, UniProt Q01892 1-262); conditions: protein: recombinant; tags: N-terminal GST; dsDNA, one strand shown
# Outline: as §1
# ELK3 = target: T6, ELK3 (Homo sapiens, UniProt P41970 1-407); conditions: protein: recombinant; tags: N-terminal GST; dsDNA, one strand shown
# T6 sequence: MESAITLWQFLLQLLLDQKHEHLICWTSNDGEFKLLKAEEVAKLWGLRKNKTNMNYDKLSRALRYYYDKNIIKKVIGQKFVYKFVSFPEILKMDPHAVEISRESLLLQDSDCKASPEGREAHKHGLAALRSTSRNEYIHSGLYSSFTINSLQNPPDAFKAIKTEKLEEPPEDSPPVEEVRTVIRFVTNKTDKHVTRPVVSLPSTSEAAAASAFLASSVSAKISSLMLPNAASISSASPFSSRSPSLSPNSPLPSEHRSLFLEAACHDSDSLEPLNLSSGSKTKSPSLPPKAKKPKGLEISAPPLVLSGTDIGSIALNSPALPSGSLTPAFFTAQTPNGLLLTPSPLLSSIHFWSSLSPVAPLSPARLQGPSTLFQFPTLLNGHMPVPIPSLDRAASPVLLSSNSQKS
# Outline: as §1
# FEV = target: T7, FEV (Homo sapiens, UniProt Q99581 1-238); conditions: protein: recombinant; tags: N-terminal GST; dsDNA, one strand shown
# T7 sequence: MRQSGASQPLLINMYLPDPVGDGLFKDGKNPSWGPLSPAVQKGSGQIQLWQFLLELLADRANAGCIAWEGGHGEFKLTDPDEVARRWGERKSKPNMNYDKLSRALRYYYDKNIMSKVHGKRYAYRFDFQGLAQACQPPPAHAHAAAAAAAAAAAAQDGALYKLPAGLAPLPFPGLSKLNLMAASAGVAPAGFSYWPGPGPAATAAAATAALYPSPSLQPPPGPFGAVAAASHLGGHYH
# Outline: as §1
# ETV5 = ETV5 (Homo sapiens, UniProt P41161 1-510); conditions: protein: recombinant; tags: N-terminal GST; dsDNA, one strand shown
# Outline: as §1
# HSF1 = HSF1 (Homo sapiens, UniProt Q00613 1-529); conditions: protein: recombinant; tags: N-terminal GST; chain copies: 3; dsDNA, one strand shown
# Outline: as §1
# SPIC = target: T8, SPIC (Homo sapiens, UniProt Q8N5J4 1-248); conditions: protein: recombinant; tags: N-terminal GST; dsDNA, one strand shown
# T8 sequence: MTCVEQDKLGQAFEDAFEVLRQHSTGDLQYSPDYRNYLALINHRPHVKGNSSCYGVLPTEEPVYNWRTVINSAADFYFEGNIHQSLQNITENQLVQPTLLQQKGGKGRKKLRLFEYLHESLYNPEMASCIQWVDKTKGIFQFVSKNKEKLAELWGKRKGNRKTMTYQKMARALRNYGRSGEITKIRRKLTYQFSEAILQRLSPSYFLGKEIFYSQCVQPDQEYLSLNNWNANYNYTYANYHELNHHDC
# Outline: as §1
# ELF4 = ELF4 (Homo sapiens, UniProt Q99607 1-663); conditions: protein: recombinant; tags: N-terminal GST; dsDNA, one strand shown
# Outline: as §1
# ELK4 = target: T9, ELK4 (Homo sapiens, UniProt P28324-2 1-405); conditions: protein: recombinant; tags: N-terminal GST; dsDNA, one strand shown
# T9 sequence: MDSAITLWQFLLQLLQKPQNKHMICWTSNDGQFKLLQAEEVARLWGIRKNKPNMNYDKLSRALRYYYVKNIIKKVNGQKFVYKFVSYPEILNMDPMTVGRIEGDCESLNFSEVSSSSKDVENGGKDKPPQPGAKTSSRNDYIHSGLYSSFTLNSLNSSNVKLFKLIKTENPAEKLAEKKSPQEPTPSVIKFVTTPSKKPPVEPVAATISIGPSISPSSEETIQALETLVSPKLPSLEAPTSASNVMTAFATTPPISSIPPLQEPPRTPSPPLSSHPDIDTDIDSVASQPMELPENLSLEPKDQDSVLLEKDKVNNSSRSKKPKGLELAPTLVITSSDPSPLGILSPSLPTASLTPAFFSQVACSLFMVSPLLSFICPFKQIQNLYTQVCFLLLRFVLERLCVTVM
# Outline: as §1
# ETV2 = target: T10, ETV2 (Homo sapiens, UniProt O00321 1-342); conditions: protein: recombinant; tags: N-terminal GST; dsDNA, one strand shown
# T10 sequence: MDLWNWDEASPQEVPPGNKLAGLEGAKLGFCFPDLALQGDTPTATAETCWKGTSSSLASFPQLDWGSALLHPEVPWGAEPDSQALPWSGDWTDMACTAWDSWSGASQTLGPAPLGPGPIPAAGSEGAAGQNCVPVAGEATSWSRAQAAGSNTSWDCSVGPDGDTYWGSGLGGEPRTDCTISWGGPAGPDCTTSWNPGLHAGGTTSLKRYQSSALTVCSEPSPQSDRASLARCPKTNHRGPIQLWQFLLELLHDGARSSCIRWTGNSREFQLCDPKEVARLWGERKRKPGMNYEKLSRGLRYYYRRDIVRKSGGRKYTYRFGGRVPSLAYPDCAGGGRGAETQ
# Outline: as §1
# ELF3 = target: T11, ELF3 (Homo sapiens, UniProt P78545 1-371); conditions: protein: recombinant; tags: N-terminal GST; dsDNA, one strand shown
# T11 sequence: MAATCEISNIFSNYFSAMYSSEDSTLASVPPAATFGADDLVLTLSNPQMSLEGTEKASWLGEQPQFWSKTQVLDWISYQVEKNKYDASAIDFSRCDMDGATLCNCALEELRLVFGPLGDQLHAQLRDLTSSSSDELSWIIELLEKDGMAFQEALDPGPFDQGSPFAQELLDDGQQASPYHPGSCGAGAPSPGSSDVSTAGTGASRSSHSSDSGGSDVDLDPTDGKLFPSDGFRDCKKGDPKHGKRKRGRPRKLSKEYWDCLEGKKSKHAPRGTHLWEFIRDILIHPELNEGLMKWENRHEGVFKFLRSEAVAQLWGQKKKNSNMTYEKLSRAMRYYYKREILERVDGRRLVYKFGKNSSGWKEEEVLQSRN
# Outline: as §1
# CRX = CRX (Homo sapiens, UniProt O43186 1-299); conditions: protein: recombinant; tags: N-terminal GST; dsDNA, one strand shown
# Outline: as §1
# ETV1 = ETV1 (Homo sapiens, UniProt P50549 1-477); conditions: protein: recombinant; tags: N-terminal GST; dsDNA, one strand shown
# Outline: as §1
# Sequence of ETV5 (P41161 whole entry): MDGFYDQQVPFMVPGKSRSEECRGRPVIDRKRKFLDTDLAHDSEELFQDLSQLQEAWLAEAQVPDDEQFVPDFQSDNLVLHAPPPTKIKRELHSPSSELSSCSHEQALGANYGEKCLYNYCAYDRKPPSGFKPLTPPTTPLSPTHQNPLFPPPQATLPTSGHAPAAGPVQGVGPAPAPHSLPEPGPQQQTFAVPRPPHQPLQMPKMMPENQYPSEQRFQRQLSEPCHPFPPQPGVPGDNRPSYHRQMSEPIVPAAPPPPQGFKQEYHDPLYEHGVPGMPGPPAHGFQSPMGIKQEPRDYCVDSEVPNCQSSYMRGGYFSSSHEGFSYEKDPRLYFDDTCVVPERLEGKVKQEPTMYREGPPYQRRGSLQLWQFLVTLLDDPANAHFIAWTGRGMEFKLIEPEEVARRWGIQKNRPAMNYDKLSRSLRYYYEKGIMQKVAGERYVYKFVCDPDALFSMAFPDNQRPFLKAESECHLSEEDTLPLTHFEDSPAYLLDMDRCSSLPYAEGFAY
# Sequence of ELF4 (Q99607 whole entry): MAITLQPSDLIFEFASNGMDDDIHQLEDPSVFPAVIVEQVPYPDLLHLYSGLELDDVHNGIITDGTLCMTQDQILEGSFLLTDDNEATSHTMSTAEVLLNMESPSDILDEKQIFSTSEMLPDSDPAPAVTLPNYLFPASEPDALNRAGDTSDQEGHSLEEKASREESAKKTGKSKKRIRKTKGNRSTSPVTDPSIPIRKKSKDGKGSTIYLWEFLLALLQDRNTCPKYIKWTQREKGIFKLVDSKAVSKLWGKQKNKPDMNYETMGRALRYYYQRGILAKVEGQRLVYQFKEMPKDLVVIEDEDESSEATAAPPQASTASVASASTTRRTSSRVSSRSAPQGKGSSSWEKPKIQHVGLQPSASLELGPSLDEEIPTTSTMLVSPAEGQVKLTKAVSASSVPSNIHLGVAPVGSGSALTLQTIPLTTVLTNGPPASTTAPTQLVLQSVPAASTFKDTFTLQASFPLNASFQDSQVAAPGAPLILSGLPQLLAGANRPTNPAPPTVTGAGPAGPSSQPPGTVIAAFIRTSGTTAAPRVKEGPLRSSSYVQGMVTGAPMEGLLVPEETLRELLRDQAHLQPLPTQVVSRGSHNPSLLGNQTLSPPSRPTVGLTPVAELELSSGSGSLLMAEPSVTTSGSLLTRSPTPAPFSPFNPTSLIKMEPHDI
# Sequence of CRX (O43186 whole entry): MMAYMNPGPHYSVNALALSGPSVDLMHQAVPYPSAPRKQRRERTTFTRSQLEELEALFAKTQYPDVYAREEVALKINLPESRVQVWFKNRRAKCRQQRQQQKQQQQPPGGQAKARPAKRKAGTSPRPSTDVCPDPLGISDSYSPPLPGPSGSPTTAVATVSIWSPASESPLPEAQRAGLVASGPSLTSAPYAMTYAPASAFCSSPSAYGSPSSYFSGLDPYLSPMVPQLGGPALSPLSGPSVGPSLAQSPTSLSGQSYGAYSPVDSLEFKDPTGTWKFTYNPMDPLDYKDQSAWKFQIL
# Sequence of ETV1 (P50549 whole entry): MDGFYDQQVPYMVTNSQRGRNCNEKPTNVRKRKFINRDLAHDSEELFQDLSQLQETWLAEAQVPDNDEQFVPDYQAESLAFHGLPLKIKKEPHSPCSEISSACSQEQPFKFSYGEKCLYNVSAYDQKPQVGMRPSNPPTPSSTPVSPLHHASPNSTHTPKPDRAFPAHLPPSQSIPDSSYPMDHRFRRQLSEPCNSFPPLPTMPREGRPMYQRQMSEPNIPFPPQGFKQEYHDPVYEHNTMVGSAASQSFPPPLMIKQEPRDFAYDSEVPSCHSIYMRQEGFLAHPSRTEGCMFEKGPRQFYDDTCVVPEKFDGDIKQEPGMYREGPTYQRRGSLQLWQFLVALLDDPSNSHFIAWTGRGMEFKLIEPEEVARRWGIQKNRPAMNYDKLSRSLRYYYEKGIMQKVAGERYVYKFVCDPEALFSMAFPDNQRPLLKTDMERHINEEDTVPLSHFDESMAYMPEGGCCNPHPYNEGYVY
# Sequence of SPIB (Q01892 whole entry): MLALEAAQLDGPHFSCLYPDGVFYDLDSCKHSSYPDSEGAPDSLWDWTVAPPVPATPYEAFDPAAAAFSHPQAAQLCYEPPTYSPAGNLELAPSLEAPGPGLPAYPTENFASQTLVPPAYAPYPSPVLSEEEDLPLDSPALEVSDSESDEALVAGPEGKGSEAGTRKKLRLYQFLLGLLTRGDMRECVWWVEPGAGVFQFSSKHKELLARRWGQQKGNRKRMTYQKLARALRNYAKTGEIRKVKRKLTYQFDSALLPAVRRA
# Sequence of ELF1 (P32519 whole entry): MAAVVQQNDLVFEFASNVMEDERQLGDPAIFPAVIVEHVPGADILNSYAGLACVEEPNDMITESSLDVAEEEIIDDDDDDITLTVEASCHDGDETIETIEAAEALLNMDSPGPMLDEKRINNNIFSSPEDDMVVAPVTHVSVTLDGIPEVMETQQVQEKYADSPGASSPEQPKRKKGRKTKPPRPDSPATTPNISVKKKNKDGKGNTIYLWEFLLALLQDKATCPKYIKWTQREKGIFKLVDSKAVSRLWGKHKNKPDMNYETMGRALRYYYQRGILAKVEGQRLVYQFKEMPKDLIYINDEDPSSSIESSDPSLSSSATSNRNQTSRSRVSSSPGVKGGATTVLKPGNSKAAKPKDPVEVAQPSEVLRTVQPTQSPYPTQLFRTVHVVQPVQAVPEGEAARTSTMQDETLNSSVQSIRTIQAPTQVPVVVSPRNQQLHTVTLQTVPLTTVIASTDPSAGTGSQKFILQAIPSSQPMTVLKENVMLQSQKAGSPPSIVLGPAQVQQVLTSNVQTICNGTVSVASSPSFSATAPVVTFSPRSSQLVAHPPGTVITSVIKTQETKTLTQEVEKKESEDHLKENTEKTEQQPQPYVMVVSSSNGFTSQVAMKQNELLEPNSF
# Sequence of HSF1 (Q00613 whole entry): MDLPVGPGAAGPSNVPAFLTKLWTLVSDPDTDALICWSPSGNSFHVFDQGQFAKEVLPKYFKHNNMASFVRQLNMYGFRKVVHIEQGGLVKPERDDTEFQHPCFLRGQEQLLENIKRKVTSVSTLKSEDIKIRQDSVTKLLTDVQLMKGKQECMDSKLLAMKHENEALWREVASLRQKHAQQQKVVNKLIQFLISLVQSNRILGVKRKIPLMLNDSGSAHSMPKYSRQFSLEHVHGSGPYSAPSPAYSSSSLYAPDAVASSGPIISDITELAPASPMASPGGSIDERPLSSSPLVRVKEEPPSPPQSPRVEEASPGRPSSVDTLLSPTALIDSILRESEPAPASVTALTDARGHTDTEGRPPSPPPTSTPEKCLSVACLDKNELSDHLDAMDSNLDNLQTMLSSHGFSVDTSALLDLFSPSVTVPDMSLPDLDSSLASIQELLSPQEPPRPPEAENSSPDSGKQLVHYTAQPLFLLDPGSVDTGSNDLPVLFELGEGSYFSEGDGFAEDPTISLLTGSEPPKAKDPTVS
sequence,measurement,setting,value
TGCTTC,binding signal,FLI1,"2.13 fold enrichment (6-mer frequency, TF over GST control)"
same,binding signal,ELK1,"2.3 fold enrichment (6-mer frequency, TF over GST control)"
same,binding signal,GABPA,"2.09 fold enrichment (6-mer frequency, TF over GST control)"
same,binding signal,ERG,"2.37 fold enrichment (6-mer frequency, TF over GST control)"
same,binding signal,ELF1,"2 fold enrichment (6-mer frequency, TF over GST control)"
same,binding signal,EHF,"2.16 fold enrichment (6-mer frequency, TF over GST control)"
same,binding signal,SPI1,"2.24 fold enrichment (6-mer frequency, TF over GST control)"
same,binding signal,SPIB,"2.31 fold enrichment (6-mer frequency, TF over GST control)"
same,binding signal,ELK3,"2.47 fold enrichment (6-mer frequency, TF over GST control)"
same,binding signal,FEV,"2.29 fold enrichment (6-mer frequency, TF over GST control)"
same,binding signal,ETV5,"2.1 fold enrichment (6-mer frequency, TF over GST control)"
same,binding signal,HSF1,"1.49 fold enrichment (6-mer frequency, TF over GST control)"
same,binding signal,SPIC,"2.35 fold enrichment (6-mer frequency, TF over GST control)"
same,binding signal,ELF4,"1.98 fold enrichment (6-mer frequency, TF over GST control)"
same,binding signal,ELK4,"2.01 fold enrichment (6-mer frequency, TF over GST control)"
same,binding signal,ETV2,"2.38 fold enrichment (6-mer frequency, TF over GST control)"
same,binding signal,ELF3,"2.25 fold enrichment (6-mer frequency, TF over GST control)"
same,binding signal,CRX,"1.22 fold enrichment (6-mer frequency, TF over GST control)"
same,binding signal,ETV1,"2.19 fold enrichment (6-mer frequency, TF over GST control)"
